Of roughly 7,900 targets only a part is listed; those with a hit were picked by preference. About 0.6% of all pairs of compound and target were hits.
What was measured:
Assay in all cases: log2 fold change, soluble protein after heating vs DMSO (PISA); higher = thermal stabilisation; K562 cells, 10 uM, 30 min; active = over 0.2 and 3.5 SD of the protein, either way, in both replicates (recomputed)
[1] = compound: CC1=C(C=C(C=C1)NC(=O)C2=CC(=CC=C2)C(C)(C)C#N)NC3=CC4=C(C=C3)N=CN(C4=O)C
Method in brief: (§1)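 Aliquots of K562 cells (2×10^6 cells/mL) treated with 10 μM compound for 30 min were heated for 3 min over 48°C-58°C. After pooling and extraction in PBS with 0.5% NP-40 at 4°C, soluble protein from a 21,000xg, 90 min spin was quantified by TMTpro 16plex LC-MS/MS with channel sums equalised. Thermal stability is expressed against control samples, from duplicates, as a log2 fold change.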

[2] = compound: CC1=C(C=C(C=C1)NC(=O)C2=CC(=CC=C2)N(C)C)NC(=O)C3=CC=C(C=C3)O
Method in brief: as §1

[3] = compound: CC1=CC=C(C=C1)SC2=C3C=C(SC3=CN=C2)C(=O)N
Method in brief: as §1

[4] = compound: CC1=NC(=CC=C1)C2=C(N=C(N2)C(C)(C)C)C3=CC4=NC=CN=C4C=C3
Method in brief: as §1

Nexturastat A = compound: CCCCN(Cc1ccc(C(=O)NO)cc1)C(=O)Nc1ccccc1 [Nexturastat A]
Method in brief: as §1

vemurafenib = compound: CCCS(=O)(=O)Nc1ccc(F)c(C(=O)c2c[nH]c3ncc(-c4ccc(Cl)cc4)cc23)c1F [vemurafenib]
Method in brief: as §1

[5] = compound: CCCS(=O)(=O)Nc1ccc(F)c(C(=O)c2c[nH]c3ncc(Cl)cc23)c1F
Method in brief: as §1

[6] = compound: CCCc1cc(C)[nH]c(=O)c1CNC(=O)c1cc(-c2ccnc(N3CCN(C)CC3)c2)cc2c1cnn2C(C)C
Method in brief: as §1

givinostat = compound: CCN(CC)Cc1ccc2cc(COC(=O)Nc3ccc(C(=O)NO)cc3)ccc2c1 [givinostat]
Method in brief: as §1

barasertib = compound: CCN(CCCOc1ccc2c(Nc3cc(CC(=O)Nc4cccc(F)c4)[nH]n3)ncnc2c1)CCOP(=O)(O)O [barasertib]
Method in brief: as §1

[7] = compound: CC[C@@H]1C(=O)N(C)c2cnc(Nc3ccc(C(=O)NC4CCN(C)CC4)cc3OC)nc2N1C1CCCC1
Method in brief: as §1

volasertib = compound: CC[C@@H]1C(=O)N(C)c2cnc(Nc3ccc(C(=O)N[C@H]4CC[C@H](N5CCN(CC6CC6)CC5)CC4)cc3OC)nc2N1C(C)C [volasertib]
Method in brief: as §1

[8] = compound: CC[C@H](C)N1C=C(C2=C(C=C(C=C21)C3=CN=C(C=C3)N4CCNCC4)C(=O)NCC5=C(C=C(NC5=O)C)C)C
Method in brief: as §1

epoxomicin = compound: CC[C@H](C)[C@@H](C(=O)N[C@@H]([C@@H](C)O)C(=O)N[C@@H](CC(C)C)C(=O)[C@]1(CO1)C)NC(=O)[C@H]([C@@H](C)CC)N(C)C(=O)C [epoxomicin]
Method in brief: as §1

[9] = compound: CCn1c(C(=O)N(C2CC2)C2CC2)cc2c3c(ncn3C)c(Nc3cc(C)n(C)n3)nc21
Method in brief: as §1

[10] = compound: CCn1cc(-c2ccnc3[nH]c(-c4cccc(CN(C)C)c4)cc23)c(-c2ccc(NC(=O)N(C)C)cc2)n1
Method in brief: as §1

[11] = compound: CN(C)CC(=O)Nc1ccc2[nH]c(=O)c3ccccc3c2c1
Method in brief: as §1

rosiglitazone = compound: CN(CCOC1=CC=C(C=C1)C[C@H]2C(=O)NC(=O)S2)C3=CC=CC=N3 (racemic) [rosiglitazone]
Method in brief: as §1

[12] = compound: CN1C2=C(C3=C1C(=O)N(N=C3)CC4=CC(=CC=C4)N)SC(=C2)S(=O)C
Method in brief: as §1

[13] = compound: CN1CCC(CNc2ccc3ncc(-c4cccc(OC(F)(F)F)c4)n3n2)CC1
Method in brief: as §1

Measured: log2 fold change

SMAD9 (UniProt O15198)
UniProt O15198, sequence (O15198 whole entry, looked up): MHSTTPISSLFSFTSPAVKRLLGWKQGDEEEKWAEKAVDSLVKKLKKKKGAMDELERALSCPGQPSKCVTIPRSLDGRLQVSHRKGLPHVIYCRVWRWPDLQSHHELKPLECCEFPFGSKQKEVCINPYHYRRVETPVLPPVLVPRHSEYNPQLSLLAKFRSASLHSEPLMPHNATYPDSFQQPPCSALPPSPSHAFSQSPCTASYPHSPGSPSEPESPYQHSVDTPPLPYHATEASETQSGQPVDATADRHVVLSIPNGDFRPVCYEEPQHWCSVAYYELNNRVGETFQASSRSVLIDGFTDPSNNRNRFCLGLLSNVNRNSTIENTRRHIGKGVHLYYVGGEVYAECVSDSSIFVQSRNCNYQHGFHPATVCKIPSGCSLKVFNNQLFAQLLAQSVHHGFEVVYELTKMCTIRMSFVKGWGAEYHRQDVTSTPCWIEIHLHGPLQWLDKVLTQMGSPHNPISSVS
active: volasertib -0.417
inactive: [1] -0.012 | [2] 0.029 | [3] 0.005 | [4] 0.028 | Nexturastat A 0.04 | vemurafenib 0.122 | [5] 0.104 | [6] -0.032 | givinostat 0.108 | barasertib 0.054 | [7] 0.059 | [8] -0.137 | epoxomicin 0.026 | [9] -0.006 | [10] 0.035 | [11] 0.043 | rosiglitazone 0.13 | [12] -0.087 | [13] -0.261

TIAL1 isoform 2 (UniProt Q01085)
UniProt Q01085, sequence (Q01085 whole entry, looked up): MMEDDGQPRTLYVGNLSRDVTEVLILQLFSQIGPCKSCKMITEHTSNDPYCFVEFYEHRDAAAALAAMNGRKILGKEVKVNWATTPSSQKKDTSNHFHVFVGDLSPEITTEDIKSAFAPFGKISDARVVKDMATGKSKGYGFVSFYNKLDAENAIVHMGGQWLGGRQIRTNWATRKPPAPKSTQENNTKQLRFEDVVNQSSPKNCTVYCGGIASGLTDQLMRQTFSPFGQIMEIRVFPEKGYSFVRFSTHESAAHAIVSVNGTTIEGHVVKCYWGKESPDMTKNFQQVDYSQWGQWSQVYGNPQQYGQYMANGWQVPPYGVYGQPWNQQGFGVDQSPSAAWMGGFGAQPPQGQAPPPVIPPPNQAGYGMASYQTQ
inactive: [1] -0.009 | [2] 0.015 | [3] -0.019 | [4] 0.08 | Nexturastat A 0.005 | vemurafenib 0.023 | [5] 0.002 | [6] -0.007 | givinostat -0.022 | barasertib -0.021 | [7] 0.042 | volasertib -0.042 | [8] 0.006 | epoxomicin 0.001 | [9] 0.01 | [10] 0.026 | [11] -0.056 | rosiglitazone -0.019 | [12] -0.063 | [13] -0.03

TECR (UniProt Q9NZ01)
UniProt Q9NZ01, sequence (Q9NZ01 whole entry, looked up): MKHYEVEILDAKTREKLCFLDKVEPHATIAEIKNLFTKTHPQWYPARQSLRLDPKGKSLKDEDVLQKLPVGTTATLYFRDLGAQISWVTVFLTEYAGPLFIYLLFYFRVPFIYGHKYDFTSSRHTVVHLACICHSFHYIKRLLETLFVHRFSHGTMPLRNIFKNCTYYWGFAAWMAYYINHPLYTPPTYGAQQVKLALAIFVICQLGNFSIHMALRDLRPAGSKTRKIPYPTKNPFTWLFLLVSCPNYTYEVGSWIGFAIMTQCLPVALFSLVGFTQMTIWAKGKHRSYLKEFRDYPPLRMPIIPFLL
active: volasertib -0.24 | [13] -0.347
inactive: [1] -0.017 | [2] -0.034 | [3] 0.031 | [4] 0.069 | Nexturastat A -0.043 | vemurafenib 0.021 | [5] 0.113 | [6] -0.084 | givinostat 0.011 | barasertib 0.007 | [7] -0.116 | [8] 0.015 | epoxomicin 0.026 | [9] 0.021 | [10] -0.085 | [11] 0.042 | rosiglitazone 0.043 | [12] -0.063

TBC1D9B (UniProt Q66K14)
inactive: [1] -0.028 | [2] 0.116 | [3] 0.05 | [4] -0.032 | vemurafenib 0.095 | [5] 0.048 | [6] -0.189 | givinostat 0.002 | barasertib 0.04 | [8] 0.053 | epoxomicin -0.073 | [9] -0.089 | [10] -0.141 | [11] 0.021 | rosiglitazone -0.102 | [12] 0.018
active: Nexturastat A 0.361 | [7] -0.58 | volasertib -0.348 | [13] -0.328

TARBP1 (UniProt Q13395)
inactive: [1] 0.069 | [2] 0.001 | [3] 0.002 | [4] -0.01 | Nexturastat A 0.016 | vemurafenib 0.036 | [5] -0.062 | [6] -0.067 | givinostat -0.017 | barasertib 0.023 | [7] -0.022 | [8] -0.107 | epoxomicin 0.121 | [9] 0.018 | [10] 0.077 | [11] -0.012 | rosiglitazone 0.013 | [12] 0.001 | [13] -0.027
active: volasertib -0.337

TIMM10 (UniProt P62072)
UniProt P62072, sequence (P62072 whole entry, looked up): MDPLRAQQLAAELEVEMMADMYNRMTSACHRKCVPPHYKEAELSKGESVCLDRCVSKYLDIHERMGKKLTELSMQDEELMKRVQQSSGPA
inactive: [1] 0.031 | [2] -0.078 | [3] 0.018 | [4] 0.045 | Nexturastat A -0.124 | vemurafenib 0.058 | [5] -0.093 | [6] -0.049 | givinostat -0.05 | barasertib 0.022 | [7] 0.029 | volasertib 0.052 | [8] -0.023 | epoxomicin 0.032 | [9] 0.059 | [10] 0.006 | [11] -0.046 | rosiglitazone -0.007 | [12] -0.074 | [13] 0.14

SRSF9 (UniProt Q13242)
inactive: [1] -0.044 | [2] 0.015 | [3] -0.083 | [4] -0.082 | Nexturastat A 0.37 | vemurafenib -0.116 | [5] 0.076 | [6] 0.075 | givinostat 0.151 | barasertib -0.082 | [7] 0.189 | volasertib 0.414 | [8] -0.004 | epoxomicin -0.421 | [9] 0.097 | [10] 0.323 | [11] -0.106 | rosiglitazone -0.07 | [12] 0.506 | [13] 0.364

SRPRB (UniProt Q9Y5M8)
UniProt Q9Y5M8, sequence (Q9Y5M8 whole entry, looked up): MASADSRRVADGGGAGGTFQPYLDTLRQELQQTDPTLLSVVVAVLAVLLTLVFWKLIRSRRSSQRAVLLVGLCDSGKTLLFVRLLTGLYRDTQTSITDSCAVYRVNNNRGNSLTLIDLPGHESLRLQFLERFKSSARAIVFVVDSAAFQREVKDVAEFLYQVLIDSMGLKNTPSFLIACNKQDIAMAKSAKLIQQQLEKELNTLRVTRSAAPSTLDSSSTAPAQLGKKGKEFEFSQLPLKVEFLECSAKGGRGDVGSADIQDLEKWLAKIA
inactive: [1] 0.096 | [2] -0.051 | [3] 0.025 | [4] 0.092 | Nexturastat A -0.035 | vemurafenib 0.061 | [5] 0.073 | [6] 0.035 | givinostat -0.127 | barasertib 0.027 | [7] -0.141 | volasertib -0.048 | [8] 0.031 | epoxomicin 0.1 | [9] -0.046 | [10] -0.134 | [11] 0.042 | rosiglitazone 0.002 | [12] -0.05 | [13] 0.051

SRRM2 (UniProt Q9UQ35)
UniProt Q9UQ35, sequence (Q9UQ35 whole entry, looked up): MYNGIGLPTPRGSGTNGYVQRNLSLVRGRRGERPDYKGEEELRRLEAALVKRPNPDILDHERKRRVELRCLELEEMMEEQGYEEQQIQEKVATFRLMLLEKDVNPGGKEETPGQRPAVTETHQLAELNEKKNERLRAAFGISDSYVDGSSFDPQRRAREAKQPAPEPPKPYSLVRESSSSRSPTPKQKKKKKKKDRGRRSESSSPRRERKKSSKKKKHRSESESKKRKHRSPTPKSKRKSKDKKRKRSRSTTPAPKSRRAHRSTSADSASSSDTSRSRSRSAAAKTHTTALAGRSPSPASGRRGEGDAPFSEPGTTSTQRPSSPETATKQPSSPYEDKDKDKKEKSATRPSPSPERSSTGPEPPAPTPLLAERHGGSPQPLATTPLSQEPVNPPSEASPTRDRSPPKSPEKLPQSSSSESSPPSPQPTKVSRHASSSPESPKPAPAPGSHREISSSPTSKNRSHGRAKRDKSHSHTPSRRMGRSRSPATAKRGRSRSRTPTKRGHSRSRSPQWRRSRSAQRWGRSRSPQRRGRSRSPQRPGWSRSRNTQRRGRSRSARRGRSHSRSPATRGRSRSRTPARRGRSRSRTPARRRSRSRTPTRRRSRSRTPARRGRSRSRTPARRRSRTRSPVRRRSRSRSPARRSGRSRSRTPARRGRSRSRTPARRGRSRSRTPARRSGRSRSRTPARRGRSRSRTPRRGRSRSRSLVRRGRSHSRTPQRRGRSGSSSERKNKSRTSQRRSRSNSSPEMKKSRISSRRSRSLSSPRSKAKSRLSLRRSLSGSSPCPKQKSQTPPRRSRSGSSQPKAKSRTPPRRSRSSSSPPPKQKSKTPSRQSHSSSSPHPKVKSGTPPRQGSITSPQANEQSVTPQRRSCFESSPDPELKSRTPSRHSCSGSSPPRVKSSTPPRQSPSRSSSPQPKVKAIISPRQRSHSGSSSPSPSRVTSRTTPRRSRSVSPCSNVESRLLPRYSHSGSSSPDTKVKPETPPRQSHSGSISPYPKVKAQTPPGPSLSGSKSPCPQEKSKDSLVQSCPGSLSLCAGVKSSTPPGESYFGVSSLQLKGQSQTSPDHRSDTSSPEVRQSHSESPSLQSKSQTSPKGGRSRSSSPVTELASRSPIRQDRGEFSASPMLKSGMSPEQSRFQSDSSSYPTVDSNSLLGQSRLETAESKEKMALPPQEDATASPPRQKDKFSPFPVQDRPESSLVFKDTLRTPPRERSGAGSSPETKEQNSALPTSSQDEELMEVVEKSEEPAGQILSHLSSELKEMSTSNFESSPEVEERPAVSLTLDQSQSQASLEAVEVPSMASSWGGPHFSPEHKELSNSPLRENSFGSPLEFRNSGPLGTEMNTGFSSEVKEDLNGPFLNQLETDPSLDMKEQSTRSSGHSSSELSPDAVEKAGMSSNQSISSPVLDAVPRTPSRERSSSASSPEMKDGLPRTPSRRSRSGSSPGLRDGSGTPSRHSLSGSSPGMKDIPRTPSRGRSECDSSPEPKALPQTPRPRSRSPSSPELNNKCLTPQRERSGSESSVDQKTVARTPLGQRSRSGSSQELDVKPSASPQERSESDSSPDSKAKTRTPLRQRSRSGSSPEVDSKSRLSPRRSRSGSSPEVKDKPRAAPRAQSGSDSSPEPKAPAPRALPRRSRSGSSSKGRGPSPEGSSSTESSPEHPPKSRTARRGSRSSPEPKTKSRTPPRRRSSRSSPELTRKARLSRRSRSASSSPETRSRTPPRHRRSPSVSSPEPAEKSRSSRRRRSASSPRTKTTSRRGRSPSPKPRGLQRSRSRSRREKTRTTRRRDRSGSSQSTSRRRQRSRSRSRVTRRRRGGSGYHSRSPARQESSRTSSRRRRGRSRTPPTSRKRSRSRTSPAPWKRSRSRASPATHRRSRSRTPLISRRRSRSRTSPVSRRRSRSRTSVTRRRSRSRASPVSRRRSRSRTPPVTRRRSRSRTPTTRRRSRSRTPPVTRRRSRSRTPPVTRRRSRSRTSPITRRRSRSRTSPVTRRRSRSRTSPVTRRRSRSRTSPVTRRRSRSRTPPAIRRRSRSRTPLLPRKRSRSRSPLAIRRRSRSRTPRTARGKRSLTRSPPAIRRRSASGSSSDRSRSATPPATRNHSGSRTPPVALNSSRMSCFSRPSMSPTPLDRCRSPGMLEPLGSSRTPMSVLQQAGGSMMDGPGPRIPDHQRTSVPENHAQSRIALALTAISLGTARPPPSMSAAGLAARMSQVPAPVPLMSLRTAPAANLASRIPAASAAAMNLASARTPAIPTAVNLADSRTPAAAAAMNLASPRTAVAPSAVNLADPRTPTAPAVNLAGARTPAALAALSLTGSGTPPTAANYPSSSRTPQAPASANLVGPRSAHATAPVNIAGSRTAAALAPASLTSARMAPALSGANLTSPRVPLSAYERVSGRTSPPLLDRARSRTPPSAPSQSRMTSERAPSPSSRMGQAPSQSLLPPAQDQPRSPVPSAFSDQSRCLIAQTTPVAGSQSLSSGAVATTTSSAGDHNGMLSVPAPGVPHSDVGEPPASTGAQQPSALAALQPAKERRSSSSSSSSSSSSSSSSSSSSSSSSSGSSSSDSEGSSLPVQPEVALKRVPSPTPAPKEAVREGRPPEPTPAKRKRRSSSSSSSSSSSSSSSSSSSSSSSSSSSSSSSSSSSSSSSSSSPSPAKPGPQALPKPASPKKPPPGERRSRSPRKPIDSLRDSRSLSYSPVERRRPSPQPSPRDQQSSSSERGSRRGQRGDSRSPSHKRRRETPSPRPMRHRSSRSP
inactive: [1] -0.022 | [2] 0.01 | [3] -0.067 | [4] 0.147 | Nexturastat A 0.156 | vemurafenib 0.068 | [5] 0.007 | [6] 0.01 | givinostat 0.082 | barasertib -0.041 | [7] -0.025 | volasertib 0.009 | [8] 0.046 | epoxomicin -0.071 | [9] -0.016 | [10] -0.072 | [11] 0.053 | rosiglitazone 0.046 | [12] 0.062 | [13] -0.222

TGFBRAP1 (UniProt Q8WUH2)
inactive: [1] -0.058 | [2] -0.001 | [3] 0.138 | [4] 0.061 | Nexturastat A 0.107 | vemurafenib -0.055 | [5] -0.003 | [6] 0.038 | givinostat 0.092 | barasertib 0.01 | [7] -0.098 | volasertib -0.253 | [8] 0.128 | epoxomicin 0.048 | [9] -0.038 | [10] -0.059 | [11] 0.11 | rosiglitazone 0.097 | [12] 0.195 | [13] 0.011

SP100 isoform 4 (UniProt P23497)
inactive: [1] 0.02 | [2] -0.004 | [3] 0.072 | [4] -0.008 | Nexturastat A -0.119 | vemurafenib -0.019 | [5] 0.159 | [6] 0 | givinostat -0.005 | barasertib 0.003 | [7] -0.021 | volasertib -0.065 | [8] 0.012 | epoxomicin -0.006 | [9] 0.023 | [10] 0.056 | [11] -0.045 | rosiglitazone -0.009 | [12] -0.059 | [13] -0.064

SP1 (UniProt P08047)
inactive: [1] 0.023 | [2] -0.068 | [3] -0.067 | [4] -0.033 | Nexturastat A 0.034 | vemurafenib -0.017 | [5] -0.069 | [6] -0.018 | givinostat -0.114 | barasertib 0.011 | [7] 0.047 | volasertib 0.102 | [8] 0 | epoxomicin -0.032 | [9] 0.007 | [10] -0.003 | [11] -0.042 | rosiglitazone -0.005 | [12] 0.006 | [13] -0.063

SLC25A42 (UniProt Q86VD7)
inactive: [1] -0.007 | [2] 0.041 | [3] 0.038 | [4] -0.049 | Nexturastat A -0.021 | vemurafenib -0.015 | [5] 0.089 | [6] -0.054 | givinostat -0.006 | barasertib 0.001 | [7] -0.025 | volasertib 0.039 | [8] -0.028 | epoxomicin 0 | [9] 0.019 | [10] 0.002 | [11] -0.021 | rosiglitazone 0.025 | [12] 0.022 | [13] 0.022

ST6GAL1 (UniProt P15907)
UniProt P15907, sequence (P15907 whole entry, looked up): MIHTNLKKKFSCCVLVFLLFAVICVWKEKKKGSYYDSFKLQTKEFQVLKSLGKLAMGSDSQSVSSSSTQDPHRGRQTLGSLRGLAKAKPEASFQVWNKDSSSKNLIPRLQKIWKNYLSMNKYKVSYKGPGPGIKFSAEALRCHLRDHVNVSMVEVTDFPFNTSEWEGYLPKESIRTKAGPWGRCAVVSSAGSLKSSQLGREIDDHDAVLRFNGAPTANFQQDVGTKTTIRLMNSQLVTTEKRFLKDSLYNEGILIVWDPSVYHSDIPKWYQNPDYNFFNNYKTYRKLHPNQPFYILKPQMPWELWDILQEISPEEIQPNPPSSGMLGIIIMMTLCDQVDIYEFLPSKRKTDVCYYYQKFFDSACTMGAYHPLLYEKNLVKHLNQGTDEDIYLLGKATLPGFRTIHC
active: [7] -0.221
inactive: [1] 0.025 | [2] -0.032 | [3] -0.028 | [4] -0.064 | Nexturastat A -0.031 | vemurafenib -0.1 | [5] -0.069 | [6] 0.047 | givinostat -0.005 | barasertib -0.014 | volasertib -0.257 | [8] 0.003 | epoxomicin -0.066 | [9] 0.019 | [10] 0.01 | [11] 0.041 | rosiglitazone 0.058 | [12] -0.057 | [13] -0.149

SRSF10 (UniProt O75494)
UniProt O75494, sequence (O75494 whole entry, looked up): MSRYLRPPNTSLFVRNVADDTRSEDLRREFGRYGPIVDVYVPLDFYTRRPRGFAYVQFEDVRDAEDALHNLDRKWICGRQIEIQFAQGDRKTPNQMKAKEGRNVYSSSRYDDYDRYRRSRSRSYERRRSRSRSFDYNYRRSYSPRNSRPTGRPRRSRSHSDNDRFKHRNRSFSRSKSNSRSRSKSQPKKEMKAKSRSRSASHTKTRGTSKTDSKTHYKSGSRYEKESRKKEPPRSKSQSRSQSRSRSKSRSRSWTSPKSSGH
inactive: [1] -0.046 | [2] 0.029 | [3] -0.076 | [4] -0.134 | Nexturastat A 0.227 | vemurafenib -0.027 | [5] -0.027 | [6] 0.083 | givinostat 0.017 | barasertib -0.045 | [7] 0.141 | volasertib 0.274 | [8] -0.197 | epoxomicin -0.408 | [9] 0.047 | [10] 0.276 | [11] -0.127 | rosiglitazone -0.073 | [12] 0.498 | [13] 0.237
